Experiment [1] has as its target Progesterone receptor (Homo sapiens) (UniProt P06401). Put plainly: qHTS assay to identify small molecule agonists of the progesterone receptor (PR) signaling pathway (AID 1346784; calls by dose curve; note: nearly all actives have a fitted effect of over 30% in size). In a few lines: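 Fluorescence from LiveBLAzer B/G FRET substrate cleavage (2 hr, RT) reported PR activation in PR-UAS-bla HEK 293T cells treated 16 hr at 37C/5% CO2 with compounds; medium contained 2% charcoal-stripped FBS.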
(In qHTS, concentration-response curves come from the screen itself.)

For experiment [2] the target is unchanged. Nature of the experiment: qHTS assay to identify small molecule antagonists of the progesterone receptor (PR) signaling pathway (AID 1346795; active = well fitted inhibition curve with a large enough effect in the signal ratio in the repeat runs, not every such curve was filed as active; the % refers to the signal ratio). In a few lines:
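Fluorescence intensity measured 2 hr after adding beta-lactamase FRET substrate to PR-UAS-bla HEK293T cells that had been co-treated 16 hr with compound and 1 nM R5020 (final concentration) in 2% charcoal-stripped FBS.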

Experiment [3] is described as follows: qHTS assay to identify small molecule agonists of the progesterone receptor (PR) signaling pathway - cell viability counter screen (AID 1346799; calls by dose curve; note: nearly all actives have a fitted effect of over 45% in size; note: potency is the fitted concentration of half-maximal effect). In outline:
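In parallel with the beta-lactamase readout, cytotoxicity toward PR-UAS-bla HEK293T cells was measured by CellTiter-Glo luminescence following 16 hr compound incubation in 2% charcoal-stripped FBS medium.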

The nature of experiment [4]: qHTS assay to identify small molecule antagonists of the TGF-beta/Smad signaling pathway - cell viability counter screen (AID 1346824). Note: nearly all actives have a fitted effect of over 50% in size. In a few lines: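 SBE-bla HEK 293T cells, incubated overnight, then compound plus 0.25 ng/mL TGF-beta1 (stock added) for 5 hr at 37 C. Viability was read in the same wells by CellTiter-Glo luminescence after 30 min at room temperature.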

The nature of experiment [5]: qHTS assay to identify small molecule agonists of the TGF-beta/Smad signaling pathway - cell viability counter screen (AID 1346829). Note: top concentration of the series differs between compounds; nearly all actives have a fitted effect of over 45% in size. In outline:
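Same-well cytotoxicity: CellTiter-Glo added after the 2 hr room-temperature beta-lactamase substrate step, luminescence measured 30 min later; cells had 5 hr of compound at 37 C.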

The nature of experiment [6]: qHTS assay to identify small molecule agonists of the TGF-beta/Smad signaling pathway (AID 1346859; active = well fitted activation curve with a large enough effect in the signal ratio in the repeat runs, not every such curve was filed as active; the % refers to the signal ratio; note: series mostly up to about 77 µM). In a few lines: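 After overnight seeding, SBE-bla HEK 293T cells are dosed with compounds in DMSO and kept 5 hr at 37 C, 5% CO2. LiveBLAzer-type FRET substrate is then applied for 2 hr at room temperature.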
For experiment [7], the target named is Thyrotropin-releasing hormone receptor (Homo sapiens) (UniProt P34981). Put plainly: qHTS assay to identify small molecule antagonists of the thyrotropin-releasing hormone receptor (TRHR) signaling pathway (AID 1346877; active = well fitted inhibition curve with a large enough effect in the repeat runs, not every such curve was filed as active; note: series mostly up to about 51 µM). In outline:
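Kinetic fluorescence (3 min, 1 s resolution) following stimulation with TRH at 1 nM final; HEK293 cells bearing human TRHR; 5 min compound preincubation at RT; concentration-response over 15 points, triplicates.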

Experiment [8] shares this target. Put plainly: qHTS assay to identify small molecule agonists of the thyrotropin-releasing hormone receptor (TRHR) signaling pathway (AID 1346891; calls by dose curve;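 note: HEK293 cells expressing TRHR with calcium dye readout; series mostly up to about 58 µM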). In outline:
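Compounds were tested as agonists at 15 concentrations, in triplicate, on TRHR-Hek293 cells; calcium-sensitive dye fluorescence was recorded for 3 min following addition.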

A short description of experiment [9]: Human pregnane X receptor (PXR) small molecule agonists, qHTS cell viability counter screen (AID 1346977). Note: nearly all actives have a fitted effect of over 50% in size. In a few lines:
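Viability counter screen: CellTiter-Fluor signal in PXR-Luc HepG2 cells, 24hr compound exposure, 37C, 5% CO2.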

Experiment [10] can be described thus: Caspase-3/7 induction in HepG2 cells by small molecules, qHTS assay (AID 1346978). Note: nearly all actives have a fitted effect of over 15% in size. In outline:
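Wild-type HepG2 cells, 2,000/well, settled 5 hr at 37 C and 5% CO2, then compound-treated for 17 hr; caspase-3/7 activity read by luminescent Caspase-Glo 3/7 after 30 min at room temperature.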

Experiment [11] in a line: Caspase-3/7 induction in CHO-K1 cells by small molecules, qHTS cell viability counter screen (AID 1346979). Note: nearly all actives have a fitted effect of over 35% in size. Note: potency is the fitted concentration of half-maximal effect. In outline: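 Viability readout by fluorescence (CellTiter-Fluor) on wild-type CHO-K1 cells exposed for 16hr at 37C and 5% CO2 to compounds delivered in DMSO; reagent incubated 1hr before reading.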
A short description of experiment [12]: Caspase-3/7 induction in CHO-K1 cells by small molecules, qHTS assay (AID 1346980). Note: nearly all actives have a fitted effect of over 15% in size. In a few lines:
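Wild-type CHO-K1 cells exposed to compounds for 17hr at 37 C, 5% CO2. Caspase-3/7 activity then measured by Caspase-Glo 3/7 luminescence after 30min at room temperature.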

Experiment [13] can be described thus: Caspase-3/7 induction in HepG2 cells by small molecules, qHTS cell viability counter screen (AID 1346981). Note: series mostly up to about 92 µM; nearly all actives have a fitted effect of over 30% in size. In outline:
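In this quantitative HTS counter screen, compounds delivered in DMSO were left on unmodified HepG2 cells for 16 hr at 37 C. Viability was then determined fluorometrically with CellTiter-Fluor, in parallel with caspase-3/7 induction in the same wells.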

The target of experiment [14] is Nuclear receptor subfamily 1 group I member 2 (Homo sapiens) (UniProt O75469). Nature of the experiment: Human pregnane X receptor (PXR) small molecule agonists, qHTS assay (AID 1346982). Note: nearly all actives have a fitted effect of over 35% in size. Note: potency is the fitted concentration of half-maximal effect. In a few lines: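 Reporter HepG2 cells expressing PXR-Luc are cultured in charcoal-stripped FBS (5%), treated with compounds for 24 hr at 37 C, and assayed by ONE-Glo luminescence after 30 min at room temperature.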
Nuclear receptor subfamily 1 group I member 2 (Homo sapiens), sequence (O75469 whole entry, looked up): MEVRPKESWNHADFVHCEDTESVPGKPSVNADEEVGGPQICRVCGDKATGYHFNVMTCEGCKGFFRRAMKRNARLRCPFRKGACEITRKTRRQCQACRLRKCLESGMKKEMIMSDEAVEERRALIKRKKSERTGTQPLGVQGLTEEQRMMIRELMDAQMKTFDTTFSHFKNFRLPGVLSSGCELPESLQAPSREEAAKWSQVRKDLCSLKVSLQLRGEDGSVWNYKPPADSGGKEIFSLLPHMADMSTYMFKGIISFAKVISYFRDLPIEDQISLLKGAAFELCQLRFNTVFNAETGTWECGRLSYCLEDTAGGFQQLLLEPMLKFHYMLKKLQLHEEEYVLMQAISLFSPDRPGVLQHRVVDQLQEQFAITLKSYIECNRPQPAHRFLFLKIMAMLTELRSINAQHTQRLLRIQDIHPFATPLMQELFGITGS

In experiment [15] the target is Cytochrome P450 2D6 (Homo sapiens) (UniProt P10635). Put plainly: Cytochrome P450 Family 2 Subfamily D Member 6 (CYP2D6) small molecule antagonists: luciferase reporter qHTS assay (AID 1671196). Note: series mostly up to about 120 µM; nearly all actives have a fitted effect of over 50% in size. In a few lines:
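Test chemicals meet CYP2D6 plus proluciferin substrate (10 min, RT); NADPH regenerating solution then drives turnover for 1 h. Detection reagent halts the reaction; luminescence measured after 20 min.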
Background: Reporter assays use an easily measured gene product as a stand-in for the process of interest.

Experiment [16] has as its target Cytochrome P450 2C19 (Homo sapiens) (UniProt P33261). Put plainly: Cytochrome P450 Family 2 Subfamily C Member 19 (CYP2C19) small molecule antagonists: luciferase reporter qHTS assay (AID 1671197). For activity change, negative = inhibition: series mostly up to about 120 µM. Note: nearly all actives have a fitted effect of over 65% in size. Note: potency is the fitted concentration of half-maximal effect. In outline:
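Quantitative high-throughput screen of the Tox21 library using CYP2C19 with proluciferin substrate. Reaction: NADPH regeneration, 37C, 1 h, after 10 min compound preincubation at room temperature. Readout: luminescence.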

Experiment [17] is described as follows: qHTS assay to identify small molecule antagonists of the progesterone receptor (PR) signaling pathway - cell viability counter screen (AID 1346798). Note: series mostly up to about 92 µM; nearly all actives have a fitted effect of over 50% in size. In outline: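 CellTiter-Glo luminescence; PR-UAS-bla HEK293T, 3,000 cells/well; compound + R5020, 16 hr, 37C/5% CO2; 30 min RT before read.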
Experiment [18] deals with Nuclear receptor subfamily 1 group I member 2 (Rattus norvegicus) (UniProt Q9R1A7). Nature of the experiment: Rat pregnane X receptor (rPXR) activation by small molecules, qHTS assay (AID 1346983). Note: nearly all actives have a fitted effect of over 20% in size. Conditions: rPXR luciferase reporter cells, One-Glo luminescence, 24 h; max activation: hits give high values. In a few lines:
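Cell-based rPXR activation assay: rPXR cells, 2,000 per well, rested 5hr at 37 C, then exposed to compounds in DMSO for 24 hr at 37 C. Luciferase activity read by One-Glo luminescence after 30 min at room temperature.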

Values without a mark were called inactive. Inconclusive results are not listed. Calls of active or inactive are those of the source. Unless noted, calls come from the whole dose curve; as a rule, active = well fitted curve in the direction sought with a large enough effect in the repeat runs; inconclusive = weak or mixed curves; inactive = no such curve, though single readings can be large; an effect the other way counts as inactive or inconclusive.
% is set by controls: 0 for no effect and ±100 for the full control effect.

Cytochrome P450 2D6 (Homo sapiens), sequence (P10635 whole entry, looked up): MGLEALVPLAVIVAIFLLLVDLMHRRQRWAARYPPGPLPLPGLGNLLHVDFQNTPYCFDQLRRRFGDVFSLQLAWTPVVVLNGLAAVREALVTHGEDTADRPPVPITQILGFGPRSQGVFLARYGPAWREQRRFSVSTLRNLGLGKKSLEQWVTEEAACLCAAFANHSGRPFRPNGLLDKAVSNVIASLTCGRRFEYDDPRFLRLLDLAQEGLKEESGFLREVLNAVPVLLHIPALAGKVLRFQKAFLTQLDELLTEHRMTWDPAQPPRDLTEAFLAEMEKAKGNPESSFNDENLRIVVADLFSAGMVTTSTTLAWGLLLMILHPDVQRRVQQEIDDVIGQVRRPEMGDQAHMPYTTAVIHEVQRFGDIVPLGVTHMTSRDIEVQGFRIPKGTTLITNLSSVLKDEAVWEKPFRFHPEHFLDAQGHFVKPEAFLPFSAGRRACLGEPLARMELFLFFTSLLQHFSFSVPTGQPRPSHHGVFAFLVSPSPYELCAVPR
Progesterone receptor (Homo sapiens), sequence (P06401 whole entry, looked up): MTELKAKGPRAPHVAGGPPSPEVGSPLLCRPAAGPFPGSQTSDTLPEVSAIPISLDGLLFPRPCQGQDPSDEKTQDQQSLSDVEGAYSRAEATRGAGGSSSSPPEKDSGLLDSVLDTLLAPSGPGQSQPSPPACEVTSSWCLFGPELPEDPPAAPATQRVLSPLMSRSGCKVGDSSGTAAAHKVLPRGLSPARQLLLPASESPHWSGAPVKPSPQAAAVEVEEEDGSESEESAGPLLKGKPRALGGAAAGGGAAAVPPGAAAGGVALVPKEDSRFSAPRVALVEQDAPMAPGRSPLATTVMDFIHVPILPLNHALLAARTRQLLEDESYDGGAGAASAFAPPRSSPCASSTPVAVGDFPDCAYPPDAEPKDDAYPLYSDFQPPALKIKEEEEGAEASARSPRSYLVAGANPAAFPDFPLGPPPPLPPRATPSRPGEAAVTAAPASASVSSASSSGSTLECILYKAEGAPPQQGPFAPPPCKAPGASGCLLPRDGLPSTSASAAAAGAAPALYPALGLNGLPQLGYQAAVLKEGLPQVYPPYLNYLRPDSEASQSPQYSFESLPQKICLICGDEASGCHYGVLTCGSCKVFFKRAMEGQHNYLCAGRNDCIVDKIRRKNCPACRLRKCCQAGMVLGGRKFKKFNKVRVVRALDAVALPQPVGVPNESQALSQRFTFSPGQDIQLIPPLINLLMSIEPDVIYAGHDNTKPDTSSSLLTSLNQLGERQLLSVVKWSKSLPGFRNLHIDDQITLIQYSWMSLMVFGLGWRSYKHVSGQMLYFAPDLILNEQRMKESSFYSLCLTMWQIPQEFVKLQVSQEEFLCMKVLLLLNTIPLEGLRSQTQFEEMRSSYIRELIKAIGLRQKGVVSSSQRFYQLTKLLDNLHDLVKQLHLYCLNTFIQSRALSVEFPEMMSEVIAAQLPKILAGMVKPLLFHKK
Thyrotropin-releasing hormone receptor (Homo sapiens), sequence (P34981 whole entry, looked up): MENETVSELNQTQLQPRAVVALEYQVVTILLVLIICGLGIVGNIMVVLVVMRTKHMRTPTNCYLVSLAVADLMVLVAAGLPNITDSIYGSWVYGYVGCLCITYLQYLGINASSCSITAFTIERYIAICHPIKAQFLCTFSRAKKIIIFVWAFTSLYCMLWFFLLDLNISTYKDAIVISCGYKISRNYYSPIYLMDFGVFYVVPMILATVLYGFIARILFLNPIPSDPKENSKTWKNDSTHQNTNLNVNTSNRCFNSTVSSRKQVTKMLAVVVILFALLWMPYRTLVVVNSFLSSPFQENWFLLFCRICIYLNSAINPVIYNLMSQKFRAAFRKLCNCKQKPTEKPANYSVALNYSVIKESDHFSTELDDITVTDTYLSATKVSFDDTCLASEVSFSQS
Cytochrome P450 2C19 (Homo sapiens), sequence (P33261 whole entry, looked up): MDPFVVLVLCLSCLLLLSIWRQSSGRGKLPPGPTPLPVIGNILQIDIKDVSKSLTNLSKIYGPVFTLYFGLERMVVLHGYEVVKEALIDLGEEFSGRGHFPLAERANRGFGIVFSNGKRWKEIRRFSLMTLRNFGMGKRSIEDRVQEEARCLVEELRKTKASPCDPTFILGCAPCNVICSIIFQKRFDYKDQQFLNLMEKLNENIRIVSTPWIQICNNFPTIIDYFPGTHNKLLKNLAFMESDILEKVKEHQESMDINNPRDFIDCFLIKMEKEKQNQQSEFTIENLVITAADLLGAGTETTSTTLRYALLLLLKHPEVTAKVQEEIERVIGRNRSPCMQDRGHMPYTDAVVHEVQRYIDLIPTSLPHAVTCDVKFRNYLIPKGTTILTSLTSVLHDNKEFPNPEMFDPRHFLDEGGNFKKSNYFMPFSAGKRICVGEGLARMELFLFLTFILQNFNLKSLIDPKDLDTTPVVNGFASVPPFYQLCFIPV
Nuclear receptor subfamily 1 group I member 2 (Rattus norvegicus), sequence (Q9R1A7 whole entry, looked up): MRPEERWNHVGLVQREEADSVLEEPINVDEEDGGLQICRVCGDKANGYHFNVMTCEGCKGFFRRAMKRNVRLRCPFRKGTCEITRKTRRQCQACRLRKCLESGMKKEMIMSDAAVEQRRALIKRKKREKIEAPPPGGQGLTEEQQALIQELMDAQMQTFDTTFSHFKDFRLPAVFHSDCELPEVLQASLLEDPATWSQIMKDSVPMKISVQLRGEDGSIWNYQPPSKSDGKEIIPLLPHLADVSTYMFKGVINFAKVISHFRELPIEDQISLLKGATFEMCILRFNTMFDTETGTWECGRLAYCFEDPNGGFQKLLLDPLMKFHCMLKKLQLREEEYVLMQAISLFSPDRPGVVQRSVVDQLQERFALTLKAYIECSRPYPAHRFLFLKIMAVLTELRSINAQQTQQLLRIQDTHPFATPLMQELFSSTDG

Regarding `CCCCCCCCCC(=O)N(C)C`, the compound was classed as inactive in [1]. The Potency result in [2], in experiment [3], in experiment [4], in [5], in experiment [6] and in experiment [7] was “inactive” in each case. Moreover, the Potency entry in [8], in [9], in [10], in experiment [11], in experiment [12] and in experiment [13] was “inactive” throughout. Also, the Potency entry in experiment [15] is “inactive”. Besides, the Potency was 62.1 µM (active) in [14] and 36.1 µM (active) in experiment [16].
For `C=CC(=O)OCCC#N`, the result in experiment [1] was inactive. The Potency result in experiment [2], in experiment [3], in experiment [5], in [6], in experiment [7] and in experiment [8] was “inactive” throughout. The Potency entry in experiment [9], in experiment [10], in [12], in experiment [13], in experiment [14] and in experiment [15] was “inactive” in each case. In experiment [16], the Potency entry is “inactive”. Besides, the Potency in experiment [11] is 61.5 µM (active).
For the compound `CCC(C)C(=O)OC` (configuration not stated), the compound was classed as inactive in experiment [1]. Also, the Potency entry in [2], in [17], in experiment [4], in experiment [5], in experiment [6] and in experiment [7] was “inactive” each time. In addition, the Potency entry in experiment [8], in experiment [9], in [10], in [11], in [12] and in [13] was “inactive” in each case. For the same compound, the Potency result in [14] and in [16] was “inactive” in each case.
Regarding `CC(C)=CCCC(C)CCOC(=O)C(C)C` (configuration not stated), in experiment [1], the compound was called inactive. Besides, the Potency result in experiment [2], in experiment [3], in experiment [4], in experiment [5], in experiment [6] and in experiment [7] was “inactive” throughout. In addition, the Potency result in [8], in experiment [9], in experiment [10], in experiment [11], in [12] and in [13] was “inactive” each time. Also, the Potency entry in experiment [14] is “inactive”. The Potency in experiment [16] is 79.6 µM (active).
On to `C=CC(=C)CC/C=C(\C)CCC=C(C)C`, for which the activation was 0.395% [at 19 µM] in experiment [1], -1.49% [at 15.8 µM] in experiment [6], 0.335% [at 11.8 µM] in [8] and 8.17% [at 19 µM] in experiment [14]. Also, the figures for the activity change, negative = inhibition in [2] and in experiment [15] were -8.93% [at 18.9 µM] and -7.39% [at 23.6 µM], respectively. Also, the activity change, negative = cytotoxicity in experiment [3] was 7.16% [at 19 µM]; in experiment [5] it was 1.59% [at 15.8 µM]; in experiment [9], 6.03% [at 19 µM]; in experiment [11], -0.798% [at 19 µM]; in experiment [13], -2.86% [at 19 µM]. In addition, the viability change, negative = cytotoxic in experiment [4] was 6.24% [at 15.8 µM]. In addition, the activity, negative = inhibition in experiment [7] is -4.91% [at 10.5 µM]. The caspase activation in experiment [10] was 0.847% [at 19 µM]. The caspase-3/7 activation in experiment [12] was 0.541% [at 19 µM].
In the case of `CN1[C@@H]2CC[C@H]1CC(OC(=O)C(CO)c1ccccc1)C2` (some centres not stated), the compound was called inactive in experiment [1]. The Potency result in [2], in [4], in [5], in [6], in experiment [9] and in experiment [10] was “inactive” throughout. In addition, the Potency entry in experiment [11], in experiment [12] and in experiment [13] was “inactive” throughout. Moreover, the Potency in experiment [3] is 61.1 µM (active). In experiment [18], the max activation was -0.936%.
In the case of `CCCCCCCCCCCCCCCC`, the compound was called inactive in experiment [1]. In addition, the Potency result in experiment [2], in experiment [3], in [4], in experiment [5], in experiment [6] and in experiment [9] was “inactive” throughout. Further, the Potency entry in experiment [10], in experiment [11], in experiment [12], in experiment [13], in experiment [14] and in experiment [15] was “inactive” each time. Further, the Potency result in experiment [16] is “inactive”.

The values are drawn from PubChem BioAssay (Tox21).
